We go through 9 molecules from PubChem BioAssay.

A short description of test [1]: EMT-state selective cytotoxicity in co-culture – imaging, PC-3E GFP, TEM4-18 mCherry, primary screen (AID 1345086;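 active means compounds killing one labelled cell type while sparing the other, by normalised counts and ratio limits, not self-fluorescent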;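 on all read-outs here: cells exposed to compound for 72 h before imaging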;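 on red/green cell ratio (normalised): normalised mesenchymal count divided by normalised epithelial count so high means epithelial killing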). To be noted: PC-3E GFP / TEM4-18 mCherry co-culture, imaging cell counts, at 1 µM; for red/green cell ratio (normalised): actives lie on both sides.
Test [2] is described as follows: viability loss with induced miR-34 in A549 – imaging, A549 dox-inducible miR-34, nuclei and caspase counts, primary screen (AID 1347080;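 active means compounds whose cell count with miR-34 switched on is under 0.7 times the count with it off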). Particulars: A549 miR-34 inducible, Hoechst nuclei count, 48 h.
The nature of test [3]: compounds altering viability of human ES cells (AID 493140).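 Further: cells exposed to compounds for four days before counting.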 To be noted: human embryonic stem cell survival screen; stronger effect = higher value.
The subject of test [4] is Aerobactin synthetase IucA (Klebsiella pneumoniae hvKP1). The experiment in a line: IucA enzyme inhibition, primary screen, biochemical, Spectrum library (AID 1346200).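 Further: 100% = wells without compound and 0% = wells lacking enzyme.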 Particulars: malachite green pyrophosphate, A620, at 8 µM, stronger effect = lower value.
For test [5], the target named is Mitogen-activated protein kinase 7 (Homo sapiens) (UniProt Q13164). The experiment in a line: Gal4-ERK5 driven luciferase induction – cell-based, HTS, primary screen (AID 1508626;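 active means luciferase signal above three times the same-plate solvent-only control wells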;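 further: luciferase driven by Gal4-ERK5 fusion binding five Gal4 sites before minimal TATA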). Particulars: HeLa Gal4-ERK5 transactivation, 18 h, at 5 µM, stronger effect = higher value.
Test [6] in a line: compounds altering circadian rhythm period length – cell-based, LOPAC library, luminescence reporter (AID 2774).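 Further: values are relative to mean of DMSO wells on each plate.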 To be noted: circadian reporter cells, at 7 µM, actives lie on both sides.
Test [7] can be described thus: P. berghei load reduction in hepatocytes – cell-based, HepG2, luciferase luminescence, HepG2 viability, primary screen (AID 624349; in the data active means parasite load remaining mostly below about 12%, no sharp cut-off; inactive means mostly above about 10%;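 further: 100% = mean of DMSO negative control wells on the same plate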). Particulars: P. berghei liver stage in HepG2, luciferase luminescence, concentration not given here; parasite load remaining: stronger effect = lower value; viability: measured here: HepG2 viability without parasites.
Test [8] deals with Hepatitis C virus NS3 helicase. The experiment in a line: blockers of NS3h binding to ssDNA – biochemical, fluorescence polarization, LOPAC1280 library, primary screen (AID 687035; in the data active means inhibition above about 37%). To be noted: Purified HCV NS3 helicase, Cy5-dT15 ssDNA binding fluorescence polarization; stronger effect = higher value; concentration not given here.
The nature of test [9]: compounds altering Cy5-DNA-NS3h complex signal – biochemical, LOPAC1280, artefact control for HCV NS3 helicase inhibitor project (AID 687037). To be noted: Cy5-DNA-NS3h complex fluorescence interference counterscreen. In general terms: A counterscreen serves to expose hits that act by an unwanted route or on another target.
Test [10] deals with Aerobactin synthetase IucA (Klebsiella pneumoniae, hypervirulent). The experiment in a line: biochemical IucA inhibition screen of LOPAC library by absorbance (AID 1346212).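 Further: 100% = no compound wells and 0% = no enzyme wells.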 To be noted: IucA enzyme assay, absorbance (OD) readout; stronger effect = lower value;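 tested at 8 µM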.
Test [11] can be described thus: blockers of cellular phospholipid synthesis – cell-based, LOPAC library, screen 4, primary screen (AID 1347384). To be noted: animal cells, phospholipid biosynthesis inhibition screen; at 10 µM.
A short description of test [12]: galactose survival enhancers in mitochondrial complex I cybrids – cell-based, galactose medium, ATP luminescence, primary screen (AID 1645843;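 active means z-score of at least 1.8 in each of two replicates, scored against plate mean and spread of sample wells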;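 further: positive z means more ATP and so rescue of galactose-driven cybrid death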). Particulars: complex I mutant cybrid cells, 72 h, stronger effect = higher value.
Test [13] is described as follows: yeast 75Q aggregation reduction – 75Q-TubU reporter (AID 1593). To be noted: Yeast 75Q polyglutamine aggregation reporter.
The nature of test [14]: restoration of touch response, mutant HTT neurons – whole organism, C. elegans mechanosensory neurons, N-terminal huntingtin (AID 1599). To be noted: C. elegans polyQ-huntingtin mechanosensory neurons, stronger effect = higher value.
Test [15] is described as follows: blockers of cytochrome c efflux from mitochondria – biochemical, purified mitochondria (AID 1603).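 Further: mouse liver mitochondria challenged with calcium chloride; signal normalized to the plate average as 100%.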 To be noted: stronger effect = lower value.
Test [16] in a line: polyglutamine aggregate formation blockers (AID 1604). Particulars: polyglutamine-induced protein aggregation inhibition assay; stronger effect = higher value; tested at 2.5 µM.
Test [17] is described as follows: glutamate transport activators, MN-1 cells, MN-1 cell line (AID 1612).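 Further: tested at 1 µM final; 0% = mean of DMSO vehicle wells on each plate; positive means more glutamate uptake than control and negative means less.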 Particulars: MN-1 motor neuron cells, stronger effect = higher value.
Test [18] can be described thus: 75Q-TubH aggregate inhibition, S. cerevisiae, yeast (AID 1616). To be noted: S. cerevisiae 75Q-TubH polyglutamine aggregation suppression; stronger effect = higher value.
[19] abbreviates: measured here: epithelial PC-3E GFP cell survival.
Where [20] appears, read: measured here: mesenchymal TEM4-18 mCherry cell survival.
Setting [21] is: measured here: relative caspase fold change +Dox/-Dox.
[22] abbreviates: measured here: total cells with miR-34 induction, stronger effect = lower value.
Setting [23] is: measured here: total cells without miR-34 induction.

Values joined by “and” are separate entries in the source; they are usually repeats but may differ in a detail not shown here. Identical values can stand only once. For part of these data: Potency and affinity values are given separately. Active and inactive are the calls of the source. Unless noted, how the calls were made is not given here.

Chain of Mitogen-activated protein kinase 7 (Homo sapiens) (Q13164 whole entry, looked up, the tested form may be a part): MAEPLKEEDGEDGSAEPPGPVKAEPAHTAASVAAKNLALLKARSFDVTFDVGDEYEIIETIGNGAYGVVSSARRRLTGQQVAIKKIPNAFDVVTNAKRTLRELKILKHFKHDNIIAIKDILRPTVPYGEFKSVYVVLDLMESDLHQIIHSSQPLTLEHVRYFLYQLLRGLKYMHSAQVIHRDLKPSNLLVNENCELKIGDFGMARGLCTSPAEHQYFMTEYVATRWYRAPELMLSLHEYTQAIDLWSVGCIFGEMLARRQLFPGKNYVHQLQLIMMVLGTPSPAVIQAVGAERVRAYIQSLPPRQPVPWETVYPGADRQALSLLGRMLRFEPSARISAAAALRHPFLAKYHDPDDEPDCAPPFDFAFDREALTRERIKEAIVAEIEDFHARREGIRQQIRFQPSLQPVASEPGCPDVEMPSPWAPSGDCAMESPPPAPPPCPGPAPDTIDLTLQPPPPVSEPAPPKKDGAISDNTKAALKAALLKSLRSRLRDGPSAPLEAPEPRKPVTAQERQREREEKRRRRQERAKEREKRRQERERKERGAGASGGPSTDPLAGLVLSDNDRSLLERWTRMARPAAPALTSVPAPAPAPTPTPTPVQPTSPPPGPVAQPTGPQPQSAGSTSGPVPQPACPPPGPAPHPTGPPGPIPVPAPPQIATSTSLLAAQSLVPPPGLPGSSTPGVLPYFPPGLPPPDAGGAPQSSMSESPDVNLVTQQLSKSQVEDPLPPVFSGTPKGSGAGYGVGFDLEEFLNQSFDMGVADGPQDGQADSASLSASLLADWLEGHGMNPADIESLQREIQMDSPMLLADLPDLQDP

On to `C=C/C=C\CC1=C[C@@H](OC(=O)[C@@H]2[C@@H](C=C(C)C)C2(C)C)CC1=O`, for which, in test [1], the red/green cell ratio (normalised) was 0.66 (inactive). Moreover, the normalised cell number in test [1] (setting [19]) turned out to be 1.35; in test [1] (setting [20]), 0.89. Further, the fold change in test [2] (stronger effect = lower value) was 0.949 (inactive); in test [2] (setting [21]) it was 1.14. For the same molecule, the cell count in [2] (setting [22]) is 8080; in [2] (setting [23]), 8520.

Turning to `c1cncc(C2CCCCN2)c1` (configuration not stated), the survival in [3] is 6.5 (inactive). Further, in test [1] (counts scaled to control wells, 1 = unselective), the red/green cell ratio (normalised) is 0.98 (inactive). The normalised cell number is 1.09 in test [1] (setting [19]) and 1.07 in [1] (setting [20]). In test [4], the activity remaining was 102% (inactive). In addition, the luciferase signal in test [5] is 20 AU (inactive).

`C[N+]1(C)C2CCC1CC(OC(=O)C(CO)c1ccccc1)C2` (configuration not stated): the period change in test [6] was 0.05 hour (inactive) and -0.075 hour (inactive). For the same molecule, the survival in test [3] was 5.08 (inactive). Also, the parasite load remaining in test [7] is 37.4% (inactive). Further, in test [7], the viability worked out at 106%. The inhibition in test [8] was -4% (inactive) and -3% (inactive). Moreover, the fluorescence ratio (interference) in test [9] was 1 (inactive). Also, the red/green cell ratio (normalised) in test [1] is 1.05 (inactive). Besides, the values for the normalised cell number in test [1] (setting [19]) and in test [1] (setting [20]) were 0.95 and 1, respectively. The remaining activity in [10] is 112% (inactive). Besides, the fold change in test [2] (stronger effect = lower value) is 1.08 (inactive) and 0.98 (inactive) and 0.858 (inactive); in test [2] (setting [21]), 1.57 and 0.863 and 5.64. Moreover, the cell count in test [2] (setting [22]) was 9760 and 10000 and 10600; in test [2] (setting [23]), 9050 and 10200 and 12400. Also, the molecule was called inactive in test [11]. Further, in test [12], the z-score is 0.49 (inactive) and 0.65 (inactive).

As to `COc1cc2c(cc1O)CC1c3c(cc(O)c(OC)c3-2)CCN1C` (configuration not stated), the survival in test [3] was 4.08 (inactive). Moreover, the parasite load remaining in test [7] is 73.5% (inactive). Further, the viability in test [7] amounted to 80.3%. The red/green cell ratio (normalised) in test [1] was 0.97 (inactive). The normalised cell number in [1] (setting [19]) came out at 1.11; in test [1] (setting [20]), 1.07. Moreover, the activity remaining in [4] is 119% (inactive).

Consider `CN1CC(CNC(=O)OCc2ccccc2)CC2c3cccc4c3c(cn4C)CC21` (configuration not stated), for which, in test [13], the score amounted to 1.1. The same molecule gave a rescue above control in test [14] of 11.5. Moreover, the cytochrome c release ratio in test [15] came to 0.97. Besides, the inhibition of aggregation in test [16] turned out to be 12.2%. In addition, the glutamate uptake change in [17] was found to be 5.85%. Moreover, the aggregation suppression score in test [18] was 1.13. Besides, the red/green cell ratio (normalised) in [1] was 0.64 (inactive). The normalised cell number was determined as 1.26 in test [1] (setting [19]) and 0.81 in test [1] (setting [20]). For the same molecule, in test [4], the activity remaining was 113% (inactive).

Take `C[C@]12CC[C@H](O)CC1=CCC1C2CC[C@]2(C)C(=O)CC[C@@H]12` (some centres not stated): the red/green cell ratio (normalised) in test [1] is 0.71 (inactive). The normalised cell number in [1] (setting [19]) worked out at 1.37; in test [1] (setting [20]), 0.97. The fold change in [2] (stronger effect = lower value) was 0.933 (inactive); in [2] (setting [21]) it was 1.12. The cell count was 7350 in test [2] (setting [22]) and 7880 in test [2] (setting [23]).

`NC1=NC(=O)N2CC12` (configuration not stated): the red/green cell ratio (normalised) in test [1] is 0.74 (inactive). Moreover, the figures for the normalised cell number in [1] (setting [19]) and in test [1] (setting [20]) were 1.2 and 0.88, respectively. Moreover, the fold change in test [2] (stronger effect = lower value) was 0.901 (inactive); in test [2] (setting [21]), 0.97. Further, the cell count turned out to be 8180 in test [2] (setting [22]) and 9090 in [2] (setting [23]).

Consider `O=c1cccc2n1C[C@H]1CNCC2C1`, for which the parasite load remaining in test [7] was 64.2% (inactive). The viability in [7] is 103%. In addition, the red/green cell ratio (normalised) in test [1] was 0.78 (inactive). In addition, the results for the normalised cell number in [1] (setting [19]) and in test [1] (setting [20]) were 1.31 and 1.02, respectively. Also, the activity remaining in test [4] was 107% (inactive).

Turning to `CC1=C2CCC3C(CC[C@]4(C)C(=O)CCC34)[C@@]2(C)CCC1=O` (some centres not stated), in test [7], the parasite load remaining was 48.4% (inactive) and the viability was found to be 85.7%. Besides, the red/green cell ratio (normalised) in test [1] was 0.88 (inactive). The molecule further registered a normalised cell number in test [1] (setting [19]) of 1.27. The molecule also registered a normalised cell number in test [1] (setting [20]) of 1.12. Besides, the activity remaining in test [4] is 104% (inactive).

Broadly, the viability is a read-out of living cells in per cent, often relative to untreated cells. For orientation: inhibition means the drop in the measured response relative to a control, in per cent. As a reminder, the remaining activity is the signal under treatment as a percentage of the control signal.
